Experiment [1] can be described thus: Nuclear factor erythroid 2-related factor 2/antioxidant responsive element (Nrf2/ARE) small molecule agonists: qHTS cell viability counter screen in human keratinocytes (AID 1919968; active means well fitted curve in the direction sought with a large enough effect in the repeat runs; an effect the other way counts as inactive or inconclusive; further: nearly all actives have a fitted effect of over 55% in size; further: potency means the concentration at half of the fitted maximal effect). A digest of the protocol: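 Stably transfected HaCaT (KeratinoSens), 1,500/well. Test agents in DMSO were applied for 23 h, 37 C/5% CO2. CellTiter-Fluor was incubated 1 h before the fluorescence read.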

The target in experiment [2] is Gonadotropin-releasing hormone receptor (Homo sapiens) (UniProt P30968). Briefly: Human gonadotropin-releasing hormone receptor (GnRHR) small molecule agonists, calcium flux assay in GnRHR-HEK293 cells (AID 1920063). Further: nearly all actives have a fitted effect of over 35% in size. A digest of the protocol:
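Stable human GnRHR HEK293 line. 18 h plating, then calcium dye for 1 h at 37 C. Agonist-mode compound addition from DMSO stocks; fluorescence monitored 3 min.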

Experiment [3] addresses KiSS-1 receptor (Homo sapiens) (UniProt Q969F8). In words: Human kisspeptin (KISS1R) small molecule agonists, calcium flux assay in KISS1R-HEK293 cells (AID 1920064; active means well fitted curve in the direction sought with a large enough effect in the repeat runs; an effect the other way counts as inactive or inconclusive). A digest of the protocol: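 After overnight (18 h) culture at 37 C/5% CO2, human KISS1R-HEK293 cells received calcium dye for 1 h, then test compound; emission at 540 nm (excitation 480 nm) was tracked for 3 min.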

Experiment [4] can be described thus: G protein-coupled receptor (GPCR) small molecule agonists, calcium flux assay: HEK293 wild type cell line counter screen (AID 1920065). A digest of the protocol: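 Following 18 h incubation at 37 C/5% CO2, plates got calcium dye for 1 h; compounds, ATP or DMSO were then pinned in and fluorescence followed kinetically (480/540 nm).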
On the technique in general: Calcium flux is commonly read through the fluorescence of an indicator in the cells.

A short description of experiment [5]: p53 small molecule agonists, cell-based qHTS assay with human liver microsomes (AID 1963577).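 Further: p53 response element beta-lactamase reporter cells with liver microsomes plus NADPH.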 A digest of the protocol:
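With metabolic activation: human liver microsomes (0.5 mg/mL final) plus NADPH (0.5 mg/mL final) added alongside compounds to p53RE-bla cells; 16 h 37 C exposure; beta-lactamase read by LiveBLAzer fluorescence.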
In general terms: qHTS replaces the single test concentration by a dilution series.

A short description of experiment [6]: p53 small molecule agonists, cell-based qHTS assay with rat liver microsomes (AID 1963578). A digest of the protocol:
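Metabolic activation by rat liver microsomes and NADPH, each 0.5 mg/mL final, added right after compounds to p53RE-bla reporter cells (4,000/well, plated 5 h earlier). 16 h at 37 C, then LiveBLAzer substrate for 2 h at room temperature in the dark; fluorescence read-out.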

A short description of experiment [7]: p53 small molecule agonists, cell-based qHTS assay with human liver microsomes: qHTS cell viability counter screen (AID 1963579). Further: nearly all actives have a fitted effect of over 45% in size. Further: potency means the concentration at half of the fitted maximal effect. A digest of the protocol:
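Metabolic activation used human liver microsomes and NADPH, both 0.5 mg/mL final, over 16 hours at 37 C on p53RE-bla cells (4,000/well). Cytotoxicity measured by CellTiter-Glo luminescence, 30 min at room temperature.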

The nature of experiment [8]: p53 small molecule agonists, cell-based qHTS assay with rat liver microsomes: qHTS cell viability counter screen (AID 1963580). Further: nearly all actives have a fitted effect of over 45% in size. Further: potency means the concentration at half of the fitted maximal effect. A digest of the protocol:
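Counter screen for cytotoxicity under metabolic activation: rat liver microsomes and NADPH, 0.5 mg/mL final each, added with compounds to p53RE-bla HCT-116 cells; 16 h at 37 C, then ATP luminescence read.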

Experiment [9] is described as follows: p53 small molecule agonists, cell-based qHTS assay: qHTS cell viability counter screen (AID 1963581). Further: nearly all actives have a fitted effect of over 45% in size. Further: potency means the concentration at half of the fitted maximal effect. A digest of the protocol: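 qHTS counter screen: 16 h compound exposure at 37 C of p53RE-bla HCT-116 cells (4,000 per well, seeded 5 h prior), cell viability by ATP luminescence.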
A short description of experiment [10]: p53 small molecule agonists, cell-based qHTS assay (AID 1963582; active means well fitted activation curve with a large enough effect in the signal ratio in the repeat runs, not every such curve was filed as active; the % refers to the signal ratio). A digest of the protocol:
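Measured: fluorescence from cleaved LiveBLAzer substrate. System: p53RE-bla cells, 16 h compound treatment at 37 C, 2 h substrate step at room temperature.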

In experiment [11] the target is 5-hydroxytryptamine receptor 2A (Homo sapiens) (UniProt P28223). In words: 5-hydroxytryptamine receptor 2A (HTR2A) small molecule antagonists, cell-based qHTS assay (AID 1963586). Further: nearly all actives have a fitted effect of over 45% in size. Further: potency means the concentration at half of the fitted maximal effect. A digest of the protocol: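 CHO cells stably expressing human HTR2A were plated for 18 h at 37 C, then loaded with calcium dye for 1 h. Compounds were preincubated 5 min at room temperature before DOI (4 nM solution) was added. Kinetic fluorescence was read for 3 min.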
Sequence of 5-hydroxytryptamine receptor 2A (Homo sapiens) (P28223 whole entry, looked up): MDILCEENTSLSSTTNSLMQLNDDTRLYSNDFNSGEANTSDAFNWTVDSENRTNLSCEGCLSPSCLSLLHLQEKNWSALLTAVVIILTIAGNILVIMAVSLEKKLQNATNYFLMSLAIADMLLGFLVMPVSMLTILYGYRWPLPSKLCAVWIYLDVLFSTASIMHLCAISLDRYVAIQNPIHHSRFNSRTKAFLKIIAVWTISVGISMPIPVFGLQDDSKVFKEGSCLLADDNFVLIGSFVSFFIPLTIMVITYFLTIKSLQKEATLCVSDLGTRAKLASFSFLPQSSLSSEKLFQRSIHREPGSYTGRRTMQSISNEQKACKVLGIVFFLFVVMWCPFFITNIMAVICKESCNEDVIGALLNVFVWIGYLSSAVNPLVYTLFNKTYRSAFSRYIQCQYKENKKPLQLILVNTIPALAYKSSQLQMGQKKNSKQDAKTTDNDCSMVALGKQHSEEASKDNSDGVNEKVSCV

Experiment [12] has the same target. In words: 5-hydroxytryptamine receptor 2A (HTR2A) small molecule agonists, cell-based qHTS assay (AID 1963587). Further: nearly all actives have a fitted effect of over 30% in size. Further: potency means the concentration at half of the fitted maximal effect. A digest of the protocol:
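HTR2A-CHO cells, plated 18 h at 37 C/5% CO2, dye-loaded 1 h at 37 C; compounds in DMSO added by pin tool (agonist mode). Intracellular calcium flux read as kinetic fluorescence on FDSS over 2 min at 1 s intervals.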

The target in experiment [13] is Muscarinic acetylcholine receptor M1 (Homo sapiens) (UniProt P11229). Briefly: Cholinergic receptor muscarinic 1 (CHRM1) small molecule antagonists, cell-based qHTS assay (AID 1963588). Further: nearly all actives have a fitted effect of over 40% in size. A digest of the protocol: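 Compounds were tested at 15 concentrations in three independent runs. Dye-loaded CHRM1-CHO cells were exposed 5 min at room temperature before stimulation by acetylcholine added at 50nM. Intracellular calcium was read kinetically on FDSS for 3 min.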
Sequence of Muscarinic acetylcholine receptor M1 (Homo sapiens) (P11229 whole entry, looked up): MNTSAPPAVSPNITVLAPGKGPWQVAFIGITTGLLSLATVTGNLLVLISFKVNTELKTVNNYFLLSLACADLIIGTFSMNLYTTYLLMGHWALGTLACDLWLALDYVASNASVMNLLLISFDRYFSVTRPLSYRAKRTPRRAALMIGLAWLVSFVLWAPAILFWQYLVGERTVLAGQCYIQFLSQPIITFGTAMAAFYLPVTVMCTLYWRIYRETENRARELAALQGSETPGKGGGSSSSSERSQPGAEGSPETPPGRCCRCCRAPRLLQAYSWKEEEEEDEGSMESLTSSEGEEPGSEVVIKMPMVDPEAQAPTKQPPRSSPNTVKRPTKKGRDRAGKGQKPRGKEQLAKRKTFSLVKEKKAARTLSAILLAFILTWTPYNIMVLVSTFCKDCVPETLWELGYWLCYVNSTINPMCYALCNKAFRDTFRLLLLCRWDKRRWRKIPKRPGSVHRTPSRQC

For experiment [14] the target is unchanged. In words: Cholinergic receptor muscarinic 1 (CHRM1) small molecule agonists, cell-based qHTS assay (AID 1963589). Further: nearly all actives have a fitted effect of over 35% in size. A digest of the protocol: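 Kinetic fluorescence (1 s intervals) of calcium-sensitive dye in human M1 CHO cells after compound addition; cells pre-incubated 18 h at 37 C/5% CO2 and dye-loaded 1 h.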
Experiment [15] can be described thus: cAMP Responsive Elements (CRE) small molecule antagonists, cell-based qHTS assay (AID 1963591; active means well fitted inhibition curve with a large enough effect in the signal ratio in the repeat runs, not every such curve was filed as active; the % refers to the signal ratio). A digest of the protocol: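 Reporter line CRE-bla HEK 293T in dialyzed-FBS DMEM; cells preincubated 18 h, treated 3 h with compound plus NKH477 (0.25 uM final); LiveBLAzer FRET, 2 h RT.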
Experiment [16] concerns the target Beta-2 adrenergic receptor (Homo sapiens) (UniProt P07550). Briefly: Adrenergic beta2 receptor (ADRB2) small molecule antagonists, cell-based qHTS assay (AID 1963592). Further: nearly all actives have a fitted effect of over 50% in size. Further: potency means the concentration at half of the fitted maximal effect. A digest of the protocol: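 Assay format: CHO-ADRB2 cells, 18-20hr seeding at 37C/5% CO2, then compound plus 1nM isoproterenol agonist mix for 0.5hr RT. Homogeneous time-resolved fluorescence cAMP detection after 1hr, expressed as 665/615 nm ratio.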

Experiment [17] concerns the target D(2) dopamine receptor (Homo sapiens) (UniProt P14416). Briefly: Dopamine D2 receptor (DRD2) small molecule agonists, cell-based qHTS assay (AID 1963594). Further: nearly all actives have a fitted effect of over 35% in size. A digest of the protocol: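 HEK293 cells stably expressing DRD2 were cultured 24 h at 37 C, then given Ro20-1724 (0.1 mM final) and compounds for 10 min at room temperature. NKH477 (200nM) was then added for 30 min. cAMP was read by HTRF.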

Experiment [18] shares this target. Briefly: Dopamine D2 receptor (DRD2) small molecule antagonists, cell-based qHTS assay (AID 1963595; active means well fitted inhibition curve with a large enough effect in the signal ratio in the repeat runs, with a control signal flat; the % refers to the signal ratio). A digest of the protocol:
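Antagonist mode in DRD2-HEK293 cells: after compound addition with 0.1 mM Ro20-1724, cells received quinpirole (12 nM) and NKH477 (200 nM) for 30 min at room temperature; HTRF cAMP read after 1 h detection.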

The nature of experiment [19]: cAMP Responsive Elements (CRE) small molecule agonists, cell-based qHTS assay (AID 1963590). A digest of the protocol:
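Test agents in DMSO were incubated 3 h at 37 C/5% CO2 with CRE-bla HEK 293T cells seeded 18 h earlier; LiveBLAzer B/G FRET substrate was added and read after 2 h at room temperature.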

Experiment [20] deals with Beta-2 adrenergic receptor (Homo sapiens) (UniProt P07550). Briefly: Adrenergic beta2 receptor (ADRB2) small molecule agonists, cell-based qHTS assay (AID 1963593).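 Further: CHO cells stably overexpressing human ADRB2.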 A digest of the protocol:
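CHO cells stably over-expressing ADRB2 were plated overnight at 37C, then dosed with compounds plus a stimulation mix containing 100uM IBMX and 25uM Ro-20-1724 for 0.5hr at room temperature. cAMP was measured by HTRF competition, 1hr.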

“And” between values parts separate entries of the source, which are not always exact repeats. Equal values may be shown once. Results filed as inconclusive are left out. More than one record can exist for a structure, and the calls need not agree. The source made the active and inactive calls. Unless noted, the call rests on the fitted dose curve.

This is an account of results in PubChem BioAssay (Tox21).

Sequence of Gonadotropin-releasing hormone receptor (Homo sapiens) (P30968 whole entry, looked up): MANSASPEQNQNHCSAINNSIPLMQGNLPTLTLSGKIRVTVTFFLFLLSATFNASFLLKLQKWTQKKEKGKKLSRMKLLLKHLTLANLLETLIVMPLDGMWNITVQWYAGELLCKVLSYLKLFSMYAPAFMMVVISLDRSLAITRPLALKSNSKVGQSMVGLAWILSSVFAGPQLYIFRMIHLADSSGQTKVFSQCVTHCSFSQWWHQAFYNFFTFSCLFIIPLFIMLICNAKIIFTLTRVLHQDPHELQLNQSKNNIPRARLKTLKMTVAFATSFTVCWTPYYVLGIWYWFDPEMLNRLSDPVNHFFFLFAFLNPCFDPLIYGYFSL
Sequence of Beta-2 adrenergic receptor (Homo sapiens) (P07550 whole entry, looked up): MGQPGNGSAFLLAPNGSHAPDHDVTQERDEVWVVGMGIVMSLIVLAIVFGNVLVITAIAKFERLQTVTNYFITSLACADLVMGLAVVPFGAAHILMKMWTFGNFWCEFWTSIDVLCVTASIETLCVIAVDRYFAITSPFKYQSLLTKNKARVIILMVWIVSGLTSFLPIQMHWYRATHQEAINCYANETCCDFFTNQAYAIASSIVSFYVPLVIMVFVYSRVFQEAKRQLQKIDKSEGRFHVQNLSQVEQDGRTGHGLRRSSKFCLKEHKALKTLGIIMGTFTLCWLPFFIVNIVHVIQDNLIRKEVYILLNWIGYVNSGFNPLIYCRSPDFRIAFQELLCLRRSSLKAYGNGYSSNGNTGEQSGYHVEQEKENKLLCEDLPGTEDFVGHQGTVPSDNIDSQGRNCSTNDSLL
Sequence of KiSS-1 receptor (Homo sapiens) (Q969F8 whole entry, looked up): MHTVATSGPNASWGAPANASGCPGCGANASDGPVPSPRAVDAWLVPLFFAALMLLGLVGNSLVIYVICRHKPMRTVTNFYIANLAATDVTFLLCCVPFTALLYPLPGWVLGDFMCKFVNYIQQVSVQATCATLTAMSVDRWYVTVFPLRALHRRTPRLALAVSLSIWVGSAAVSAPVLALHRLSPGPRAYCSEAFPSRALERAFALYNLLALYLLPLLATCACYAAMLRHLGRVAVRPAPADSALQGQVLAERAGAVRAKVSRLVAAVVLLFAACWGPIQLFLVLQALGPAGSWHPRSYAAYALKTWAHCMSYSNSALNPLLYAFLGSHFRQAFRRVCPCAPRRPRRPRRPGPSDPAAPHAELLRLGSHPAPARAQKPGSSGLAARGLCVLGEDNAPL
Sequence of D(2) dopamine receptor (Homo sapiens) (P14416 whole entry, looked up): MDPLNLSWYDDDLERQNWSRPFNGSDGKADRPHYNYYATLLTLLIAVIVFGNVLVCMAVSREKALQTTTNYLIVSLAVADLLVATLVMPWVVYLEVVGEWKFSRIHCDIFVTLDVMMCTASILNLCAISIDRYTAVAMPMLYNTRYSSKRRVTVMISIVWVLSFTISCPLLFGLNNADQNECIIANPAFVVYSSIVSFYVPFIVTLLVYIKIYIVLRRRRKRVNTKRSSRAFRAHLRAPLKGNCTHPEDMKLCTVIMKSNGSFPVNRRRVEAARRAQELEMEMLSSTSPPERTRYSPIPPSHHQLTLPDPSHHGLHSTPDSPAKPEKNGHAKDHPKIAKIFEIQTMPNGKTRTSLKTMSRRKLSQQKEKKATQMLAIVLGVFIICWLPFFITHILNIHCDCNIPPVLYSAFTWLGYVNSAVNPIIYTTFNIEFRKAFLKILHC

For `CC(C)OC(=O)COc1ccc(Cl)cc1Cl`, the Potency entry in [1], in [2], in experiment [3], in experiment [4], in experiment [5] and in experiment [6] was “inactive” throughout. Besides, the Potency entry in experiment [7], in experiment [8], in experiment [9], in experiment [10], in [11] and in experiment [12] was “inactive” throughout. For the same molecule, the Potency entry in [13], in experiment [14], in [15], in experiment [16], in experiment [17] and in experiment [18] was “inactive” in each case.
Turning to `CCCCCCCCCCCCOC(=O)c1cc(O)c(O)c(O)c1`, the Potency in experiment [1] was 30.5 µM (active) and 27.3 µM (active); in experiment [7], 45.8 µM (active); in experiment [8] it was 40.6 µM (active); in experiment [9] it was 40.6 µM (active) and 40.8 µM (active); in [12] it was 10.9 µM (active) and inactive. Moreover, the Potency result in [2], in experiment [3], in experiment [4], in experiment [5], in experiment [6] and in [11] was “inactive” in each case. Also, the Potency entry in [13], in [14], in [19], in experiment [16] and in [17] was “inactive” each time.
In the case of `O=c1c(O)c(-c2ccc(O)c(O)c2)oc2cc(O)cc(O)c12`, the Potency result in [1], in [2], in experiment [3], in [4], in experiment [5] and in experiment [6] was “inactive” throughout. The Potency result in experiment [7], in experiment [8], in experiment [10], in [11], in experiment [12] and in experiment [13] was “inactive” throughout. Moreover, the Potency entry in [14], in [15], in experiment [16], in experiment [20], in experiment [17] and in experiment [18] was “inactive” each time.
As to `CCN(CCN)c1cccc(C)c1`, the Potency entry in experiment [1], in experiment [2], in experiment [3], in experiment [4], in experiment [5] and in experiment [6] was “inactive” each time. Further, the Potency entry in experiment [7], in [8], in [9], in [10], in experiment [13] and in [19] was “inactive” throughout. In addition, the Potency result in experiment [15], in experiment [17] and in experiment [18] was “inactive” in each case. Moreover, the Potency was 0.53 µM (active) in experiment [11]; 393 nM (active) and 776 nM (active) in [12]; 24.6 µM (active) in experiment [16].
`C=C(C)C(=O)O`: the Potency entry in experiment [1], in experiment [2], in experiment [3], in experiment [4], in [5] and in [6] was “inactive” throughout. For the same molecule, the Potency result in [7], in experiment [8], in experiment [9], in [10], in experiment [11] and in [12] was “inactive” in each case. In addition, the Potency entry in experiment [13], in experiment [14], in experiment [19], in [15], in [16] and in [20] was “inactive” in each case. The Potency entry in experiment [17] and in [18] was “inactive” each time.
`CCCCC(=O)O`: the Potency result in experiment [1], in [2], in [3], in experiment [4], in experiment [5] and in experiment [6] was “inactive” in each case. For the same molecule, the Potency result in [7], in experiment [8], in experiment [9], in experiment [10], in experiment [11] and in [12] was “inactive” throughout. The Potency result in experiment [13], in experiment [14], in experiment [19], in experiment [15], in experiment [16] and in [20] was “inactive” each time. Moreover, the Potency result in experiment [17] and in experiment [18] was “inactive” each time.
Turning to `C=CC(=O)OCCCC`, the Potency result in experiment [1], in experiment [2], in experiment [3], in experiment [4], in experiment [5] and in experiment [6] was “inactive” in each case. In addition, the Potency result in [7], in [8], in experiment [9], in experiment [10], in [11] and in [12] was “inactive” each time. Also, the Potency entry in [13], in [14], in experiment [19], in experiment [15], in experiment [16] and in experiment [17] was “inactive” each time. Besides, in [18], the Potency entry is “inactive”.
